Experimental data from PubChem BioAssay (Tox21).
Where “and” joins values, the source holds several entries; their conditions need not be identical. Equal values may be shown once. Inconclusive results are not listed. The source holds several records for some structures; these can differ, active in one and inactive in another. Calls of active or inactive are those of the source. Calls follow the shape of the dose curve; as a rule, active = well fitted curve in the direction sought with a large enough effect in the repeat runs; inconclusive = weak or mixed curves; inactive = no such curve, though single readings can be large; an effect the other way counts as inactive or inconclusive.

Columns and labels:
[1] = A CellTox Green Cytotoxicity Assay to monitor cytotoxicity in HEK293 cells - 40 hour (AID 1224871); also: nearly all actives have a fitted effect of over 45% in size
Procedure, shortened: (§1)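 Homogeneous no-lysis format: HEK293 cell suspension mixed with CellTox Green reagent, seeded, incubated 5 h at 37 C/5% CO2, then dosed by pintool with compound in DMSO.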

[2] = qHTS RealTime-Glo MT Cell Viability Assay in HepG2 cells - 8 hour (AID 1224873); also: nearly all actives have a fitted effect of over 55% in size
Procedure, shortened: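 HepG2 cells mixed with RealTime-Glo MT reagents (NanoLuc plus cell-permeant prosubstrate) were seeded at 600 cells/well, incubated 5 h at 37 C/5% CO2, then pinned with compounds in DMSO; nonlytic luminescence tracked viability during 40 h treatment.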

[3] = qHTS RealTime-Glo MT Cell Viability Assay in HEK293 cells - 40 hour (AID 1224874); details: RealTime-Glo luminescence; max response: stronger effect = lower value; also: nearly all actives have a fitted effect of over 50% in size; also: potency is read from the fitted curve at half-maximal effect
Procedure, shortened: (§2)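 Measured as luminescence from the same continuously cultured HEK293 wells at successive time points (0, 8, 16, 24, 32, 40 h) after compound addition. Reagent present from seeding; dosing at 5 h; incubation 37 C.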

[4] = A CellTox Green Cytotoxicity Assay to monitor cytotoxicity in HEK293 cells - 24 hour (AID 1224875); also: series mostly up to about 77 µM; nearly all actives have a fitted effect of over 45% in size
Procedure, shortened: as §1

[5] = A CellTox Green Cytotoxicity Assay to monitor cytotoxicity in HepG2 cells - 16 hour (AID 1224876); also: nearly all actives have a fitted effect of over 45% in size
Procedure, shortened: (§3)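 Fluorescent DNA-binding dye, 600 HepG2 cells/well, 5 h preincubation then compound in DMSO; same plates read at 0–40 h, 37 C.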

[6] = qHTS RealTime-Glo MT Cell Viability Assay in HepG2 cells - 32 hour (AID 1224877); also: nearly all actives have a fitted effect of over 55% in size
Procedure, shortened: (§4)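 qHTS, HepG2, 600 cells/well, RealTime-Glo (NanoLuc + prosubstrate) added with cells; 5 h preincubation; DMSO compound addition; 37 C; luminescence at 0/8/16/24/32/40 h.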

[7] = A CellTox Green Cytotoxicity Assay to monitor cytotoxicity in HepG2 cells - 24 hour (AID 1224878); also: nearly all actives have a fitted effect of over 45% in size
Procedure, shortened: as §3

[8] = A CellTox Green Cytotoxicity Assay to monitor cytotoxicity in HepG2 cells - 40 hour (AID 1224879); also: nearly all actives have a fitted effect of over 40% in size; also: potency is read from the fitted curve at half-maximal effect
Procedure, shortened: as §3

[9] = qHTS RealTime-Glo MT Cell Viability Assay in HEK293 cells - 0 hour (AID 1224880)
Procedure, shortened: as §2

[10] = A CellTox Green Cytotoxicity Assay to monitor cytotoxicity in HEK293 cells - 32 hour (AID 1224881); also: nearly all actives have a fitted effect of over 40% in size; also: potency is read from the fitted curve at half-maximal effect
Procedure, shortened: as §1

[11] = A CellTox Green Cytotoxicity Assay to monitor cytotoxicity in HepG2 cells - 32 hour (AID 1224883); also: nearly all actives have a fitted effect of over 50% in size; also: potency is read from the fitted curve at half-maximal effect
Procedure, shortened: as §3

[12] = A CellTox Green Cytotoxicity Assay to monitor cytotoxicity in HEK293 cells - 8 hour (AID 1224884); also: nearly all actives have a fitted effect of over 35% in size
Procedure, shortened: as §1

[13] = qHTS RealTime-Glo MT Cell Viability Assay in HEK293 cells - 24 hour (AID 1224886); also: nearly all actives have a fitted effect of over 50% in size; also: potency is read from the fitted curve at half-maximal effect
Procedure, shortened: (§5)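 Assay medium contained NanoLuc luciferase plus cell-permeant prosubstrate, added with HEK293 cells at 600 cells/well. After 5 h at 37 C/5% CO2 compounds were added; plates stayed at 37 C for 40 h with serial luminescence reads.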

[14] = qHTS RealTime-Glo MT Cell Viability Assay in HEK293 cells - 8 hour (AID 1224887); also: top concentration of the series differs between compounds; nearly all actives have a fitted effect of over 50% in size
Procedure, shortened: as §2

[15] = A CellTox Green Cytotoxicity Assay to monitor cytotoxicity in HEK293 cells - 16 hour (AID 1224888); also: nearly all actives have a fitted effect of over 35% in size
Procedure, shortened: as §1

[16] = qHTS RealTime-Glo MT Cell Viability Assay in HepG2 cells - 0 hour (AID 1224889); also: nearly all actives have a fitted effect of over 50% in size; also: potency is read from the fitted curve at half-maximal effect
Procedure, shortened: as §4

[17] = A CellTox Green Cytotoxicity Assay to monitor cytotoxicity in HepG2 cells - 8 hour (AID 1224890); also: nearly all actives have a fitted effect of over 45% in size
Procedure, shortened: as §3

[18] = qHTS RealTime-Glo MT Cell Viability Assay in HEK293 cells - 16 hour (AID 1224872)
Procedure, shortened: as §5

[19] = A CellTox Green Cytotoxicity Assay to monitor cytotoxicity in HepG2 cells - 0 hour (AID 1224882); also: nearly all actives have a fitted effect of over 35% in size
Procedure, shortened: as §3

[20] = qHTS RealTime-Glo MT Cell Viability Assay in HepG2 cells - 16 hour (AID 1224885); also: nearly all actives have a fitted effect of over 50% in size
Procedure, shortened: as §4
% is scaled to controls: 0 for no effect and ±100 for the full control effect.

C[C@]12CC[C@@H]3c4ccc(O)cc4CC[C@H]3[C@@H]1CC[C@H]2O
inactive: Potency [1] | Potency [2] | Potency [4] | Potency [5] | Potency [6] | Potency [7] | Potency [9] | Potency [10] | Potency [12] | Potency [14] | Potency [15] | Potency [16] | Potency [17]
active: Potency [3] 5.59 µM and 15.5 µM | Potency [8] 9.94 µM and 34.7 µM | Potency [11] 11.2 µM and 34.7 µM | Potency [13] 5.59 µM and 13.8 µM

ClC/C=C/CCl
inactive: Potency [1] | Potency [18] | max response [3] 18.6% and 9.13% | Potency [4] | Potency [5] | Potency [6] | Potency [7] | Potency [8] | Potency [9] | Potency [19] | Potency [12] | Potency [20] | Potency [13] | Potency [14] | Potency [15] | Potency [16] | Potency [17]

CC(C)=CCO
inactive: Potency [1] | Potency [18] | max response [3] 4.01% and 0.683% | Potency [4] | Potency [5] | Potency [6] | Potency [7] | Potency [8] | Potency [9] | Potency [10] | Potency [19] | Potency [11] | Potency [12] | Potency [20] | Potency [13] | Potency [15] | Potency [16] | Potency [17]

C[N+](C)(C)CCO
inactive: Potency [1] | Potency [18] | max response [3] 15.9% and 6.06% | Potency [4] | Potency [5] | Potency [6] | Potency [7] | Potency [8] | Potency [9] | Potency [19] | Potency [11] | Potency [12] | Potency [20] | Potency [13] | Potency [14] | Potency [15] | Potency [16] | Potency [17]

CC(C)[C@@H]1CC[C@@H](C)CC1=O
inactive: Potency [1] | Potency [18] | max response [3] -0.963% and 5.54% | Potency [4] | Potency [5] | Potency [6] | Potency [7] | Potency [8] | Potency [9] | Potency [10] | Potency [19] | Potency [11] | Potency [12] | Potency [20] | Potency [13] | Potency [15] | Potency [16] | Potency [17]

C=C1C[C@H]2[C@@H]3C=C(C)C4=CC(=O)CC[C@]4(C)[C@H]3CC[C@]2(C)[C@@]1(OC(C)=O)C(C)=O
active: Potency [16] 1.41 µM and 6.01 µM
inactive: Potency [1] | Potency [2] | Potency [4] | Potency [5] | Potency [6] | Potency [7] | Potency [8] | Potency [10] | Potency [19] | Potency [11] | Potency [12] | Potency [20] | Potency [14] | Potency [15] | Potency [17]

O=C1CCc2ccccc2O1
inactive and 21.9 µM (active): Potency [10]
inactive: Potency [1] | Potency [18] | max response [3] 3.8% and -0.872% | Potency [5] | Potency [6] | Potency [7] | Potency [8] | Potency [9] | Potency [19] | Potency [11] | Potency [12] | Potency [20] | Potency [13] | Potency [14] | Potency [15] | Potency [16] | Potency [17]

C[C@]12C=CC(=O)C=C1CC[C@H]1[C@@H]3C[C@@H](O)[C@](O)(C(=O)CO)[C@@]3(C)C[C@H](O)[C@@]12F
active: Potency [16] 21.9 µM
inactive: Potency [1] | Potency [18] | max response [3] 1.25% and 4.53% | Potency [4] | Potency [5] | Potency [6] | Potency [7] | Potency [8] | Potency [9] | Potency [10] | Potency [19] | Potency [12] | Potency [20] | Potency [13] | Potency [15] | Potency [17]

CN1CCOCC1
inactive: Potency [1] | Potency [18] | max response [3] 8.86% and 4.46% | Potency [4] | Potency [5] | Potency [6] | Potency [7] | Potency [8] | Potency [9] | Potency [11] | Potency [12] | Potency [20] | Potency [13] | Potency [14] | Potency [15] | Potency [16] | Potency [17]

CC1(C)NC(=O)N(c2ccc([N+](=O)[O-])c(C(F)(F)F)c2)C1=O
inactive: Potency [1] | Potency [2] | Potency [4] | Potency [5] | Potency [6] | Potency [7] | Potency [8] | Potency [9] | Potency [10] | Potency [11] | Potency [12] | Potency [15] | Potency [16] | Potency [17]
active: Potency [3] 24.5 µM
24.5 µM (active) and inactive: Potency [13]

C=CN1CCCC1=O
inactive: Potency [1] | Potency [18] | max response [3] 0.332% and -7.88% | Potency [4] | Potency [5] | Potency [6] | Potency [7] | Potency [8] | Potency [9] | Potency [10] | Potency [19] | Potency [12] | Potency [13] | Potency [15] | Potency [16] | Potency [17]

Cc1ccc(S(=O)(=O)O)cc1C
inactive: Potency [1] | Potency [18] | max response [3] -0.252% and 9.18% | Potency [4] | Potency [5] | Potency [6] | Potency [7] | Potency [8] | Potency [9] | Potency [10] | Potency [11] | Potency [12] | Potency [20] | Potency [13] | Potency [14] | Potency [15] | Potency [16] | Potency [17]
